This note sets out measurements from ChEMBL document CHEMBL4513216, “Probing the Open Global Health Chemical Diversity Library for Multistage-Active Starting Points for Next-Generation Antimalarials” (ACS Infect Dis, 2020).

Hit rate of the full screen: of about 69,000 compounds, about 8,600 (12%) showed an effect of 50% or more. Many of the other results were omitted from the sample, so strong results are more common in it than they were.

The subject of the test is Plasmodium berghei. Nature of the test: Screen against P. berghei liver stage (PbLuc), transformed with Luciferase, at 10uM. To be noted: tested at 10 uM. In kind it is functional, HepG2.
In the case of `COc1ccc2c(c1)CN(C)C(=O)CCN2CC(O)C(C)(C)C` (stereo unspecified), the INHIBITION was found to be 17.7%.
For `COCc1cccc(NCc2cccnc2)c1`, the INHIBITION is given as 36.5%.
Then `COc1ccc(C2CCCN2c2ccnc(C)c2Cl)c(OC)c1` (stereo unspecified), with 82.2%.
Turning to `Cc1nnc(CN(C)C2CCN(CCc3ccccn3)CC2)o1`, the INHIBITION is given as 21.5%.
Under `CNc1nccc(-c2cnc3sc(C)c(C)n3c2=O)n1` stands -4.82%; under `CCN1C[C@@H]2[C@@H](OC)CCN(S(=O)(=O)c3cccnc3)[C@@H]2C1`, 26.4%; under `CCCc1ccc(S(=O)(=O)NC2(CC(N)=O)CCC2)cc1`, 51.3%.
For the compound `CNC(=O)NC(C)c1nc(-c2ccc(Br)cc2)no1` (stereo unspecified), the INHIBITION was found to be 47.8%.
On to `COc1ccc(-c2nnc(CNCCn3cc(C)cn3)o2)cc1`, for which the INHIBITION is 5.7%.
Under `Cn1cc(CN2CCC[C@]3(C[C@H](Oc4ncccc4F)CO3)C2)cn1` stands 31.5%; under `COCCN1C[C@@H]2CN(Cc3ccc(F)cc3)C[C@@H]2C1=O`, 0.112%; under `CCn1ncc(S(=O)(=O)N[C@@H]2CC[C@@H](n3ccnc3C)[C@@H]2O)c1C`, 4.9%.
In the case of `CC(C)OCCN1CCC(C(=O)c2cc(F)ccc2F)CC1`, the INHIBITION is listed as -13.5%.
Then `COc1ccc(Cl)cc1C(=O)N1CCOC2(CNCCOC2)C1` (stereo unspecified), with 16.8%; and `CC(=O)N(C)C1CCN(C(=O)NCCc2cc(F)ccc2F)CC1`, with -6.67%; and `Cc1cc(CN2CC[C@H]3OCC[C@@]3(C(=O)N3CCOCC3)C2)no1`, with 14.6%.
Turning to `Cc1cccc(CN2C(=O)CC[C@@H]3[C@H]2CCN3CC2CCOCC2)n1`, the INHIBITION is 38.1%.
Then `O=C(c1cc[nH]n1)N1CC[C@@H]2CN(Cc3cccnc3)S(=O)(=O)[C@@H]2CC1`, with 76.4%; and `CCN(C(=O)CN1CCCC1c1ccc(F)cc1)c1ccccc1C` (stereo unspecified), with -55.1%.
Under `CCN(C)C1COC2(CCN(C(=O)c3cccc(Cl)c3)CC2)C1` (stereo unspecified) stands 0.112%; under `CC(C)C(=O)N1CCCC1c1nc(N(C)C)ncc1-c1ccc(Cl)cc1` (stereo unspecified), 26.7%.
Under `OC1(CN2CCCCC2)CCN(c2nccc(C(F)(F)F)n2)C1` (stereo unspecified) stands 46.7%.
`O=C1CC[C@H](C(=O)Nc2cnn(-c3ccccc3Br)c2)N1`: the INHIBITION was determined as 30%.
Under `CN(C)CCO[C@H]1CN(Cc2cccc(C#N)c2)[C@@H]2COC[C@H]12` stands -46.9%; under `Cc1cnc(CN(C)C2CCN(CCCc3ccccc3)C2)o1` (stereo unspecified), -9.37%.
Consider `COC(=O)c1ccc(N2CCN(C(=O)c3cnn(C)c3)C(C)C2)cc1` (stereo unspecified), for which the INHIBITION turned out to be 63.6%.
As for `Cc1noc(CC2CCN(Cc3ccc(CCC(C)(C)O)cc3)CC2)n1`, the INHIBITION is 40.2%.
Then `Cc1cc(C)cc(C(=O)N2CCCC3(CCCC(=O)N3C)C2)c1` (stereo unspecified), with -15.9%; and `COc1cccc(-n2nc(C(C)=O)c(C(C)=O)c2C)c1`, with -17%; and `CCN(CC)C1CCN(C(=O)NCc2cccc(-n3cccn3)c2)C1` (stereo unspecified), with 27%.
Under `Cc1c(-c2ccccc2)ncn1CCCNc1cccnc1` stands 22.7%; under `Cc1nn(C)c(C)c1C1CCCN1Cc1nc(N)c2ccccc2n1` (stereo unspecified), 23.4%; under `COc1ccc(-c2noc(C(N)CCSC)n2)cc1` (stereo unspecified), 36.2%.
Then `O=C(Nc1cnccn1)[C@H]1CC[C@@H]2[C@@H](CCN2Cc2ccoc2)O1`, with 8.52%; and `CC(NC(=O)NCc1cccc(F)c1)(C(=O)O)c1ccco1` (stereo unspecified), with 4.52%.
As for `N#Cc1ccc(C2CC(=O)Nc3c2cnn3C2CCCC2)cc1` (stereo unspecified), the INHIBITION is -11.1%.
Then `c1cc(-c2cnc(C3CCNCC3)cn2)n[nH]1`, with 38.7%; and `COCCN1CCCCC12CC(=O)N(c1ccccc1OC)C2` (stereo unspecified), with 93.7%.
Under `CC(=O)N1CCN(c2cc(C3CN(C(C)=O)CCO3)nc(C)n2)CC1` (stereo unspecified) stands 29.2%.
Under `O=S(=O)(c1ccc(Cl)cc1)N1CCc2nc(C3CCNCC3)ncc2C1` stands 9.93%; under `COCc1cnc2n1CCN(C(=O)c1ocnc1C)C2C` (stereo unspecified), 20.5%; under `COc1ccc(CNc2cnn(C)c(=O)c2Cl)cc1`, 52.3%.
Regarding `Cc1nn(C)c(C)c1C1CCCN1Cc1nc(C)c2ccccc2n1` (stereo unspecified), the INHIBITION is on record as 12.7%.
On to `CN(CCSc1nncn1CC(F)(F)F)c1ccccc1`, for which the INHIBITION is listed as -31.4%.
Under `c1ccc(-n2ccc(CNC3CCc4ncnn4C3)n2)cc1` (stereo unspecified) stands 16.45%.
Under `CS(=O)(=O)c1ccccc1C(=O)NCC1Cc2ccccc2O1` (stereo unspecified) stands -9.76%; under `Cc1nc2cc(C3CCN(Cc4cccc(F)c4F)C3)nn2c(O)c1C.O=C(O)CC(O)(CC(=O)O)C(=O)O` (stereo unspecified), 90.4%.
Then `CCOCc1cnc2n1CCN(Cc1scnc1C)C2C` (stereo unspecified), with 20.1%; and `COCC(NC(=O)c1cccnc1)c1cccc(C(F)(F)F)c1` (stereo unspecified), with 7.44%; and `CN(Cc1ccccc1)C(=O)c1nc(S(C)(=O)=O)n2ccccc12`, with 52%.
On to `CCC(=O)N1CCN(c2nc(C)nc3c(C)nn(C)c23)CC1`, for which the INHIBITION came to 27.5%.
Then `CN(C)S(=O)(=O)N1CC[C@]2(C[C@@H](Oc3cccnc3)CO2)C1`, with 21.8%.
Under `Cc1noc(C(C)C)c1C(=O)NCCCN1CCC(C)CC1` stands -12.1%; under `CCOCC1CN(CC2CCC2)Cc2nnn(CC3CC3)c21` (stereo unspecified), 44.4%.
Under `CC1c2ncc(CN3CCN(C)CC3)n2CCN1Cc1ccc(F)cc1` (stereo unspecified) stands 11.5%.
Take `CCN(CC)S(=O)(=O)N(Cc1ccccn1)Cc1ccccc1C`: the INHIBITION is 61.3%.
Then `C=C(C)CN1CCN(Cc2cnc(-c3ccc(OC)cc3)nc2)CC1`, with 44.8%; and `O=C1CC2(CCN(CC3CCOC3)CC2)CN1Cc1cc(F)cc(F)c1` (stereo unspecified), with 46.8%; and `CN(C)S(=O)(=O)N1CCCC(C)(c2ncc(C(N)=O)s2)C1` (stereo unspecified), with 23.9%.
Under `CCc1nnc(Nc2cccc(C3CCN(C(=O)CNC)CC3)n2)s1` stands -17.7%; under `CC(=O)Nc1cc(CCC2CCN(C(=O)c3ccccn3)CC2)ccn1`, 10.35%.
Under `Cc1ccc(CN(C)C(=O)c2cnsn2)cc1` stands 65.2%; under `CC(C)[C@H](NS(C)(=O)=O)C(=O)NCc1cc(-c2cccc(Cl)c2)nn1C`, 45.6%.
For `CCCN1CC[C@@H]2OC[C@H](C(=O)Nc3cccnc3)C[C@@H]2C1`, the INHIBITION is 59.9%.
Consider `CC(C)CN1CCC(NCCNc2cccnc2)CC1`, for which the INHIBITION worked out at 52.7%.
Under `CCC(c1ccccc1)S(=O)(=O)CCO` (stereo unspecified) stands 61.8%.
Then `Cc1cnn(CC2CCCN2Cc2coc(-c3ccc(F)cc3)n2)c1` (stereo unspecified), with 69.7%; and `CC(SCC(=O)N(C)CC(=O)NC1CC1)c1cc(F)ccc1F` (stereo unspecified), with 49.3%; and `Cc1c(C2CCCN(C(=O)c3ccncc3)C2)n2c(nc1=O)CCC2` (stereo unspecified), with 20.8%.
`Cc1cc(C)c(C(=O)N(C)CCN(C)C(=O)OC(C)(C)C)[nH]1`: the INHIBITION was determined as 11.4%.
Consider `Cc1ccc(NC2CCN(C(=O)c3ccsc3)CC2)nn1`, for which the INHIBITION is 31.8%.
`CN1CCC(N(C)CCC(=O)N2CCC(CCc3ccccc3)CC2)C1` (stereo unspecified): the INHIBITION is on record as 74.3%.
Under `Cc1ncccc1NS(=O)(=O)Cc1cccc(F)c1` stands 3.19%; under `N#Cc1c(Cl)nsc1NCc1ccc(N2CCSCC2)cc1`, 59.5%.
Under `COc1c(C2CCCN2C(=O)c2cnc[nH]2)c(C)nn1C` (stereo unspecified) stands 29.2%; under `CC(=O)N1CCc2c(nc(N(C)C)nc2N(C)CCCC2CCCO2)C1` (stereo unspecified), 21.7%.
As to `Cc1nonc1CC(=O)N1C[C@H]2CC[C@@H](C1)N(Cc1ccccc1)C2=O`, the INHIBITION was found to be 0.139%.
Consider `CCSc1ncc(CN2C[C@@H]3CC[C@H]2CN(C2CCOCC2)C3)cn1`, for which the INHIBITION worked out at 48.5%.
Under `Cc1c(C(=O)NC2CCCOc3cc(Cl)ccc32)cnn1C` (stereo unspecified) stands -25.8%; under `Cn1cccc1C(=O)N[C@H]1CN(Cc2ccoc2)[C@@H]2CCCO[C@H]12`, 34.9%.
Then `COC(=O)CCC(=O)N1CCc2nc(C(=O)N(C)C)sc2CC1`, with 79.2%; and `C[C@H]1CN2C[C@H](O)CC2CN1Cc1ccc2nccnc2c1` (stereo partly specified), with 17.4%; and `Cc1nc(CNC(=O)Nc2c(C)n[nH]c2C)cs1`, with 19.9%.
For `CO[C@H]1CC[C@H]2[C@H]1OCCN2C(=O)CC1=CCCCC1`, the INHIBITION is 32.5%.
Under `Cc1ccc(N2CC[C@H]3O[C@@H](C(=O)N4CCCCO4)CC[C@H]32)nn1` stands 3.69%; under `O=C(c1cnccn1)N1CCc2ncc(CN3CCOCC3)n2CC1`, 48.6%.
Then `CNC(=O)c1cccc(C2CNCCN2C(=O)c2ccn(C)n2)c1` (stereo unspecified), with 33.7%; and `CC(C)c1ccc(C(N)c2cccs2)cc1` (stereo unspecified), with 75.6%; and `COc1ccccc1[C@@H]1CN(Cc2ccncc2)C[C@H]1C(=O)O`, with -21.8%.
Then `Cc1nnc(CN(C)CCc2nc(-c3cccc(Cl)c3)no2)n1C`, with 34.5%; and `Cc1cc(NC(=O)N2CCOC(C(N)=O)C2)ccc1Br` (stereo unspecified), with -62.8%.
In the case of `CC(C(=O)NC1CCN(C)CC1)n1nc(C(F)(F)F)c(Cl)c1C1CC1` (stereo unspecified), the INHIBITION came out at 82.4%.
Then `O=C(O)C1(n2ccnc2)CCN(Cc2cc3ccccc3o2)CC1`, with 30.9%; and `Cc1ncncc1C(=O)N1CCC(O)(CN(C)Cc2ccc(F)cc2)C1` (stereo unspecified), with 6.32%; and `CCC1CN(CC(=O)NCCN2CCCC2)c2ccccc2S1` (stereo unspecified), with 18.3%.
Turning to `CCCS(=O)(=O)N1CCC2(CC1)CCn1c(-c3cnn(C)c3)cnc12`, the INHIBITION is reported as 85.4%.
Under `O=C(NCCc1cccnc1)Nc1cc(C(F)(F)F)c[nH]c1=O` stands -12.6%.
Then `COc1ccc(Cl)c(-c2noc3ncn(CCC(=O)O)c(=O)c23)c1`, with 25.9%; and `CNS(=O)(=O)CCCn1nnc(-c2ccc(F)c(C)c2)n1`, with -6.51%; and `COC(=O)c1ccc(NC(=O)CCNCc2ccco2)cc1`, with 36.5%.
Then `CC(=O)Nc1nc(CN2CCOC(Cn3cccn3)C2)cs1` (stereo unspecified), with 31.3%; and `CCc1nc(CN2CCCN(Cc3cnn(C)c3)CC2)no1`, with 35.5%; and `c1cc(-c2ccc3c(c2)CCC32CCN(c3nncs3)CC2)co1`, with 24.9%.
On to `CN(C)[C@H]1COC[C@@H]2CN(Cc3ccc4c(c3)OCO4)C[C@@H]21`, for which the INHIBITION was 12.1%.
Turning to `Cc1nc(NC(=O)c2c(-n3cnnn3)sc(C)c2C)sc1C`, the INHIBITION was determined as 92.5%.
Under `CC(C)CN1C[C@@H]2C[C@H](C(=O)NCc3cccnc3)[C@H](C1)O2` stands 58.5%; under `Cc1ccc(CN2CCn3c(CN(C)C(C)C)cnc3C2)s1`, 7.53%; under `Cc1nc(C(C)C)sc1C(=O)NS(=O)(=O)c1ccc(C#N)cc1`, 39.5%.
Under `Cc1nc(-c2ccccc2)sc1CNC(=O)c1ccc(=O)n(C)c1` stands 39.6%.
Under `Cc1cc(CN2CCCC2)cc(Oc2ccc3c(c2)CC(CN)O3)c1` (stereo unspecified) stands 4.68%.
For the compound `CCSc1cc(C(=O)NCc2ccc(C(=O)NC)cc2)ccn1`, the INHIBITION is reported as 76.5%.
